Drawing on PubChem BioAssay (EPA / NIEHS), this text covers outcome and AC50 for three compounds.

Holding throughout (conditions): mRNA level, 48 h; actives raise or lower the signal
Read-out in assay [1]: Glutamate-cysteine ligase catalytic (GCLC), GCLC (gene 2729)
Description: LTEA_HepaRG_GCLC: Life Technologies and Expression Analysis (LTEA) Assay for Glutamate-cysteine ligase catalytic (GCLC) using HepaRG (AID 2283498). Put shortly: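 Oxidative-stress marker GCLC is measured as mRNA change in human HepaRG liver cells after 48 h chemical treatment in 0.5% DMSO, eight concentrations from 100 uM. Activity is fitted bidirectionally against vehicle.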

Read-out in assay [2]: growth arrest and DNA damage 45 (GADD45G), GADD45G (gene 10912)
Description: LTEA_HepaRG_GADD45G: Life Technologies and Expression Analysis (LTEA) Assay for growth arrest and DNA damage 45 (GADD45G) using HepaRG (AID 2283499). The essentials:
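Gain or loss of GADD45G mRNA, quantified by TaqMan qRT-PCR against three housekeeping genes, is fitted in both directions relative to 0.5% DMSO. Human HepaRG cultures receive test chemical for 48 h at up to 100 uM.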

Read-out in assay [3]: Glutamate-cysteine ligase regulatory (GCLM), GCLM (gene 2730)
As to the kind of experiment: LTEA_HepaRG_GCLM: Life Technologies and Expression Analysis (LTEA) Assay for Glutamate-cysteine ligase regulatory (GCLM) using HepaRG (AID 2283500). The essentials:
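HepaRG, 48 h dosing, 100 uM top, half-log x8, 0.5% DMSO vehicle. Readout: GCLM mRNA by TaqMan qRT-PCR, housekeeping-normalized (ACTB/GAPDH/POLR2A). Curves fit bidirectionally vs DMSO baseline.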

Read-out in assay [4]: Glutathione S-transferase M3 (GSTM3), GSTM3 (gene 2947)
Description: LTEA_HepaRG_GSTM3: Life Technologies and Expression Analysis (LTEA) Assay for Glutathione S-transferase M3 (GSTM3) using HepaRG (AID 2283501). The essentials: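 HepaRG, plated 48 h, then serum-free induction medium; test chemical 48 h, duplicate; 100 uM top, half-log x8, 0.5% DMSO. Read-out: GSTM3 mRNA (TaqMan qRT-PCR, Fluidigm array). Bidirectional fit vs DMSO.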

Read-out in assay [5]: Heat shock 70 kDa protein 1 (HSPA1A), gene 3303
Description: LTEA_HepaRG_HSPA1A: Life Technologies and Expression Analysis (LTEA) Assay for Heat shock 70 kDa protein 1 (HSPA1A) using HepaRG (AID 2283502). Put shortly: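 HepaRG, 48 h exposure, 8-pt half-log CRC from 100 uM in 0.5% DMSO, duplicates. Readout: TaqMan qRT-PCR of HSPA1A mRNA, housekeeping-normalized (ACTB/GAPDH/POLR2A). Bidirectional fit vs 0.5% DMSO baseline.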

Read-out in assay [6]: Hypoxia-inducible factor 1-alpha (Homo sapiens) (UniProt Q16665)
Description: LTEA_HepaRG_HIF1A: Life Technologies and Expression Analysis (LTEA) Assay for Hypoxia-inducible factor 1 (HIF1A) Trancription factor using HepaRG (AID 2283503). Put shortly: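 Gain- or loss-of-signal HIF1A mRNA changes are fitted against a DMSO baseline. HepaRG cultures receive eight concentrations, highest 100 uM, for 48 h in serum-free induction medium with 0.5% DMSO.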

Read-out in assay [7]: 3-Hydroxy-3-Methylglutaryl-CoA Synthase 2 (HMGCS2), HMGCS2 (gene 3158)
As to the kind of experiment: LTEA_HepaRG_HMGCS2: Life Technologies and Expression Analysis (LTEA) Assay for 3-Hydroxy-3-Methylglutaryl-CoA Synthase 2 (HMGCS2) using HepaRG (AID 2283504). Put shortly:
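HepaRG, plated 48 h then switched to serum-free induction media; cmpd 8-pt, max 100 uM, 1/2-log, 0.5% DMSO, n=2, 48 h. HMGCS2 mRNA by Fluidigm TaqMan qRT-PCR, ACTB/GAPDH/POLR2A norm; bidirectional fit vs DMSO.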

Read-out in assay [8]: HGF (gene 3082)
As to the kind of experiment: LTEA_HepaRG_HGF: Life Technologies and Expression Analysis (LTEA) Assay for Hepatocyte Growth Facto (HGF) using HepaRG (AID 2283505). Put shortly:
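Read-out is HGF transcript level by qRT-PCR, normalized to three housekeeping genes, fitted bidirectionally against 0.5% DMSO vehicle. Human HepaRG cells received test chemicals for 48 h at up to 100 uM.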

Read-out in assay [9]: Insulin Like Growth Factor 1 (IGF1), IGF1 (gene 3479)
As to the kind of experiment: LTEA_HepaRG_IGF1: Life Technologies and Expression Analysis (LTEA) Assay for Insulin Like Growth Factor 1 (IGF1) using HepaRG (AID 2283506). The essentials:
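qRT-PCR readout of IGF1 mRNA, normalized to three housekeeping genes, after 48 h chemical exposure of HepaRG cells. Concentrations: 8-point half-log series, top 100 uM, 0.5% DMSO vehicle. Gain or loss fitted against DMSO baseline.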

Read-out in assay [10]: Intercellular Adhesion Molecule 1 (ICAM1), ICAM1 (gene 3383)
As to the kind of experiment: LTEA_HepaRG_ICAM1: Life Technologies and Expression Analysis (LTEA) Assay for Intercellular Adhesion Molecule 1 (ICAM1) using HepaRG (AID 2283507). Put shortly: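 Readout is qRT-PCR mRNA level, normalized to three housekeeping genes and fitted bidirectionally against 0.5% DMSO vehicle. Human HepaRG cultures received compound for 48 h, top concentration 100 uM with half-log dilutions.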

Read-out in assay [11]: Interleukin 6 (IL6), IL6 (gene 3569)
As to the kind of experiment: LTEA_HepaRG_IL6: Life Technologies and Expression Analysis (LTEA) Assay for Interleukin 6 (IL6) using HepaRG (AID 2283509). The essentials:
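Changes in IL6 mRNA, up or down relative to 0.5% DMSO controls, were derived from concentration-response curves in human HepaRG cells treated for 48 h at up to 100 uM, with ACTB, GAPDH and POLR2A as normalizers.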

Read-out in assay [12]: Interleukin 6 Receptor (IL6R), IL6R (gene 3570)
Description: LTEA_HepaRG_IL6R: Life Technologies and Expression Analysis (LTEA) Assay for Interleukin 6 Receptor (IL6R) using HepaRG (AID 2283510). The essentials:
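HepaRG, 48 h exposure, 8-pt half-log series, top 100 uM, 0.5% DMSO vehicle, duplicates. Read-out: TaqMan qRT-PCR of IL6R transcript, housekeeping-gene normalized. Gain or loss fitted relative to DMSO baseline.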

Read-out in assay [13]: Potassium channel subfamily K member 1 (KCNK1), KCNK1 (gene 3775)
Description: LTEA_HepaRG_KCNK1: Life Technologies and Expression Analysis (LTEA) Assay for Potassium channel subfamily K member 1 (KCNK1) using HepaRG (AID 2283511). Put shortly:
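Human HepaRG cultures receive test chemicals for 48 h in 0.5% DMSO, top concentration 100 uM with half-log dilutions. Induction or suppression of KCNK1 mRNA relative to DMSO is derived by bidirectional fitting of qRT-PCR data.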

Read-out in assay [14]: Keratin 19 (KRT19), KRT19 (gene 3880)
Description: LTEA_HepaRG_KRT19: Life Technologies and Expression Analysis (LTEA) Assay for Keratin 19 (KRT19) using HepaRG (AID 2283512). The essentials:
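KRT19 transcript levels, measured by Fluidigm qRT-PCR against three housekeeping genes, are fitted for gain or loss of signal relative to DMSO. Human HepaRG cells receive test chemicals (top 100 uM, half-log steps, 0.5% DMSO) for 48 hours.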

Read-out in assay [15]: JUN Transcription Factor, JUN (gene 3725)
As to the kind of experiment: LTEA_HepaRG_JUN: Life Technologies and Expression Analysis (LTEA) Assay for JUN Transcription Factor using HepaRG (AID 2283513). The essentials:
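HepaRG, 48 h exposure, 8-pt half-log series top 100 uM, 0.5% DMSO, duplicate. JUN mRNA by qRT-PCR (Fluidigm), housekeeping-normalized (ACTB/GAPDH/POLR2A); bidirectional curve fit vs DMSO baseline.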

Read-out in assay [16]: Lipase C (LIPC), LIPC (gene 3990)
As to the kind of experiment: LTEA_HepaRG_LIPC: Life Technologies and Expression Analysis (LTEA) Assay for Lipase C (LIPC) using HepaRG (AID 2283514). The essentials:
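In this multiplexed gene-expression screen, human HepaRG cultures received test chemicals for 48 h across eight concentrations with 100 uM highest, in duplicate. Values reflect LIPC mRNA induction or suppression versus DMSO vehicle, from normalized qRT-PCR.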

Read-out in assay [17]: Lipoprotein lipase (LPL), LPL (gene 4023)
Description: LTEA_HepaRG_LPL: Life Technologies and Expression Analysis (LTEA) Assay for Lipoprotein lipase (LPL) using HepaRG (AID 2283515). The essentials: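 Concentration-response testing used half-log steps from 100 uM in 0.5% DMSO on human HepaRG cells, 48 h, duplicate wells. Phenobarbital 1 mM served as induction control; LPL mRNA was normalized to ACTB, GAPDH, POLR2A.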

Read-out in assay [18]: MicroRNA 122 (MIR122), gene 406906
As to the kind of experiment: LTEA_HepaRG_MIR122: Life Technologies and Expression Analysis (LTEA) Assay for MicroRNA 122 (MIR122) using HepaRG (AID 2283516). Note: the transcript read is the microRNA miR-122. The essentials: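 qRT-PCR read-out (TaqMan, Fluidigm array), normalized to three housekeeping genes; HepaRG cells dosed 48 h at 8 concentrations up to 100 uM in 0.5% DMSO, duplicate; gain or loss fitted against DMSO baseline.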

Read-out in assay [19]: matrix metalloproteinase-10 (MMP10), MMP10 (gene 4319)
As to the kind of experiment: LTEA_HepaRG_MMP10: Life Technologies and Expression Analysis (LTEA) Assay for matrix metalloproteinase-10 (MMP10) using HepaRG (AID 2283517). The essentials: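 In differentiated HepaRG cultures kept in 0.5% DMSO, test chemicals act for 48 h over an eight-point range with a top dose of 100 uM. Expression is then quantified by TaqMan RT-PCR against ACTB, GAPDH and POLR2A.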

Read-out in assay [20]: Insulin-like growth factor-binding protein 1 (IGFBP1), IGFBP1 (gene 3484)
As to the kind of experiment: LTEA_HepaRG_IGFBP1: Life Technologies and Expression Analysis (LTEA) Assay for Insulin-like growth factor-binding protein 1 (IGFBP1) using HepaRG (AID 2283508). The essentials: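 Thawed HepaRG cells are plated for 48 h, switched to serum-free induction medium, then dosed in duplicate for another 48 h (100 uM top, half-log steps). Lysates in RLT go to qRT-PCR, and gain or loss of signal is fitted relative to vehicle.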

Active and inactive are the calls of the source. Rule for the calls: active = hit-call score of the fitted dose curve at least 0.9, where 1 is the maximum; inactive = score below 0.9.

Sequence of Hypoxia-inducible factor 1-alpha (Homo sapiens) (Q16665 whole entry, looked up): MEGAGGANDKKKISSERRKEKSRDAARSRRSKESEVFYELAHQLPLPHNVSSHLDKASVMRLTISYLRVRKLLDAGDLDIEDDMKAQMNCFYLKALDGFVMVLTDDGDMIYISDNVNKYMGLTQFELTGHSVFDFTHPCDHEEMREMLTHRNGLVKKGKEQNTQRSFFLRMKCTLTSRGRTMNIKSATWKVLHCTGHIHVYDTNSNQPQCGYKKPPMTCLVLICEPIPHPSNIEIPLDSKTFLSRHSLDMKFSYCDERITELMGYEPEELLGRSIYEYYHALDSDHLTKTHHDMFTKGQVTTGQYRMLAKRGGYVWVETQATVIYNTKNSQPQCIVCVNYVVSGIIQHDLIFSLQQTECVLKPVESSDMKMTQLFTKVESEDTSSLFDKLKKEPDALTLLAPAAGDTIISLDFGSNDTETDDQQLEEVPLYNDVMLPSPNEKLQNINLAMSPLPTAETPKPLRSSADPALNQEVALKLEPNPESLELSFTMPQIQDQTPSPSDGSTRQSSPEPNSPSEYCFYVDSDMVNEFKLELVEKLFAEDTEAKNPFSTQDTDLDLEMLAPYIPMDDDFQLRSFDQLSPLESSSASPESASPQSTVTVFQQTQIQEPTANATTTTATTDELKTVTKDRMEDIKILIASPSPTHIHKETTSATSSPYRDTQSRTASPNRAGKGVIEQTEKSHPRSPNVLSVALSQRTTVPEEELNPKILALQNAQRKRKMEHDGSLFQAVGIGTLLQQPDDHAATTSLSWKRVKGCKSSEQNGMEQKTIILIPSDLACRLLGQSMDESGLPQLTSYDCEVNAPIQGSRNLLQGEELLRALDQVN

The AC50 is the concentration giving half of the maximal activity seen. Regarding `CC1COC(Cn2cncn2)(c2ccc(Oc3ccc(Cl)cc3)cc2Cl)O1` (configuration not stated), the call in assay [1], in assay [3], in assay [4], in [8] and in [12] was inactive. The half-maximal activity concentration (AC50) in assay [2] is 12.2 µM (active); in assay [5] it was 87.2 µM (active); in [6] it was 11.6 µM (active); in assay [7] it was 11.7 µM (active); in [9], 12.1 µM (active); in [10] it was 26.2 µM (active). The AC50 in assay [11] was 31.9 µM (active); in assay [13], 33.1 µM (active); in assay [14], 12.9 µM (active); in assay [15] it was 62.4 µM (active); in [16], 12 µM (active); in [17] it was 12.4 µM (active). The AC50 in assay [18] is 12.6 µM (active); in assay [19] it was 30.8 µM (active).

In the case of `OC(c1ccc(Cl)cc1)(c1cncnc1)c1ccccc1Cl` (configuration not stated), the AC50 is 50 µM (active) in assay [1]; 68.7 µM (active) in [2]; 57.8 µM (active) in assay [3]; 82 µM (active) in assay [7]; 62 µM (active) in [8]; 37.3 µM (active) in [9]. Besides, the concentration at half-maximal activity (AC50) in [10] was 74.3 µM (active); in [20] it was 71.9 µM (active); in assay [11] it was 73 µM (active); in assay [13], 50 µM (active); in assay [16] it was 85.7 µM (active); in assay [17] it was 50 µM (active). Also, the AC50 in [19] was 58.9 µM (active). Moreover, the compound was called inactive in [4], in assay [5], in assay [6], in assay [12], in assay [14] and in [15].

Regarding `CCCCOC(=O)c1ccccc1C(=O)OCCCC`, the call in assay [1], in [2], in assay [3], in assay [4], in [5] and in assay [6] was inactive. The outcome in [7], in [8], in assay [9], in assay [10], in assay [20] and in assay [11] was inactive. Further, the outcome in [12], in assay [13], in assay [14], in [15], in [16] and in [17] was inactive. Moreover, the compound was called inactive in assay [19].
